test system: VDR:RXRa (NR concentration 270 nM, RXRa partner concentration 90 nM); assay: PBM binding z-score (relative to random genomic background probes); higher = stronger binding; sequences stand for … in GC…GCGATTGACAGCGTAGAATGAAGG
Protocol: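 Protein-binding microarray (Agilent 4x180K custom design, double-stranded 60-nt probes: 5' GC cap, 34-nt variable region, 24-nt constant primer region; full probe sequence given). Purified or IVT nuclear receptor:RXRα heterodimers (3:1 NR:RXRα, mostly 270:90 nM) or homodimers were incubated for 1 h in PBS with 2% milk and no ligand, then detected with Alexa488 antibodies. Fluorescence from o1-orientation probes (~5 replicates averaged) was converted to z-scores against 500 random hg19 background probes. Variable regions are seed direct-repeat (DR0–DR5) sites, all their single-nucleotide variants and half-site ablations.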

| Sequence | PBM binding z-score |
| --- | --- |
| CCAGACAGGTGCAAGGTAACTCAGTCTGGTACGC | -0.136 |
| TCATATAGGTAAAGGGGAAAGTCGAACGATATGA | 0.735 |
| TGAATTAGGTTAAAGATCAGGGAACGTGGCGTCG | 0.374 |
| CCTACTGGGCCTTTCAGAGGTCATTGATCATATG | 3.36 |
| AGAATGAGGTTATTAAGACCAGGGAATTGCGGTC | 1.69 |
| ATCGAAAGTTCGAGGTGAGTATAGAGAAAGGGAA | 1.16 |
| AGAATGAGGTTATACGCAGATCAGGGAAGAAAGT | 1.35 |
| AGTCAGAGTTCAGGACGAGGTAACGTAAAGCACG | 3.77 |
| CGTCCAAGGTCATAGGAGGTGAGTGAAGACAGAT | 4.7 |
| TCTATGAGTTGATTAGGGCAACCGAAACAGCGGA | 0.54 |
| CCTATTCGTTGACCATAAGGGCAACCGAAGCTCG | 0.983 |
| AGAACCAGGGCACGCTGAGTTGATAGCAGAGTAG | 0.532 |
| TCTTGTAGATCAATAGAGGTTAGGAAAGTGCGCT | 1.05 |
| CCTTACGGGTCACGAGGGTATAGCACGACGAGCG | 5.04 |
| TCGAGTAGGTTAGCAATGGGGCATTCAGCTTTCT | -0.142 |
| CTCGAAAGGTCGGTTGACGTGAGTATACGGATAA | 1.02 |
| GCGACTCGGGCATCAGCAGGTTACCATAACTTAA | -0.42 |
| ATATGTAGGTTACATCCGGCTCATTCAGGCTATG | 0.412 |
| CAAACTAGGTCGAGAGGTCAAAGTCCGCTTCCCG | 5.01 |
| AGAATGAGGTTACCAAAGATAAGGGAAACGCTTG | 1.07 |

| Sequence | PBM binding z-score |
| --- | --- |
| TCTATTAGTTGTTTAGGGCAACCGAAACAGCGGA | 0.707 |
| GCTGCTAGGTCAGGTTGGTGAGCTAACGGGTACG | 0.141 |
| CCGACTGGGGCAAAGGTGACCATACTCAGTACGA | 0.389 |
| GGAACGAGGGCATTCGAGTTGATTGCATGGCGAT | 3.81 |
| CGACCAAGGTCAAGGTCAGTGAAAGAGACTCGAA | 4.82 |
| CGTCCAAGGTCAATGCTAGGTCAGCGAAAGCATT | 4.93 |
| AGAACGAGGGCACACTGAGTTGATAGCAGAGTAG | 2.15 |
| ATCTCCAGGTAACAAGTTCAGTGAAAGAGAGGAC | 2.42 |
| TCTTGCAGATCAACAGGAGGTTAAGAAAGATCGA | 0.489 |
| CCTCGGAGGACAGAAGGACAGAGCTGTCCGCTTT | -0.413 |
| GCTAGCAGGCCATTTGGGTCACACAATGACGGGC | 1.24 |
| GCTATTAGTTGAAAGGTCAACCGAATGATTCTCG | 4.71 |
| ATCTCTAGGTAACAAGTTCAGCGAAAGAGAGGAC | 2.45 |
| CGAACTAGTTCATTGACAGGACAGTGAATAGTAA | 1.26 |
| TTACCAAGGTGAAAGGTCGTGGATGCACGCCTTG | 3.28 |
| CCGAGTAGGTTATGGGGCCTTCAGGCAACGGTGA | -0.408 |
| CATAGAGGGTCAGCTAGGCCAGAGTAGGGACGGC | 2.69 |
| CCGCCTGGGGCAGAAAGGTTACCATACCATCCGG | 0.57 |
| TCGAGTAGGTTAGGGCCATTCAGAATGGCGTCGA | -0.353 |
| GATACAGGTTCAGCTAGAGGCCAGAGTATGGAAA | 2.28 |

— the supplement of paper PMC6555819
